Bioassay records from PubChem.
A selection: hits, their analogues and other compounds. The true share with any hit is near 7.9%.
HCV inh – HCV inhibition | Huh7.5.1 HCVcc-Cre infection, luciferase reporter, 44 h | Potency, µM (titrated, usually from 41.8 µM), inactives show at the top dose activity change, negative = inhibition, actives largely listed as inhibitors | actives 3.4% (n = 340,000); active means well fitted inhibition curve with a large enough effect; inconclusive means small, poorly fitted or top-dose-only effect, or another doubt; inactive means no such curve, though single readings can be large or run the other way; further: potency means the concentration at half of the fitted maximal effect
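Luciferase read-out (15 sec integration) after a 15 min room-temperature substrate step quantifies HCVcc-Cre infection. Cells, 1,000 per well, had compound added 4 h post-plating, then virus at ~0.5 moi, and were cultured 44 h.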
Marburg entry inh – blocks Marburg virus binding to or entry into cells. Marburg virus pseudotyped entry inhibition, cell reporter. Potency, µM (titrated, usually from 37.8 µM), for inactives: at the top dose activity change, negative = inhibition, usual class: inhibitors. actives 1.8% (n = 300,000); calls by dose curve; tested in HEK293 cells; further: potency means the concentration at half of the fitted maximal effect
Lassa entry inh – inhibitors of Lassa virus binding or cell entry; Lassa virus pseudotype entry inhibition, cell reporter; Potency, µM (doses to about 37.9 µM), inactives show at the highest dose activity change, negative = inhibition, most hits filed as inhibitors; actives 1.2% (n = 300,000); calls by dose curve; tested in HEK293 cells; further: potency means the concentration at half of the fitted maximal effect; nearly all actives have a fitted effect of over 50% in size
HCMV inh – blocks human cytomegalovirus replication; HFF cells, HCMV-luciferase reporter, 72 h; hits give low values; AID 1259415; activity change, negative = inhibition, % at 57.5 µM; actives 4.5% (n = 410,000); in the data active means activity change below about -60%; inconclusive means no clear call, values can overlap the other calls; inactive means above about -39%
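Two compound doses tested in HFFs infected with HCMV-luciferase, MOI 1 PFU/cell, 72 h at 37C. Lysate luminescence read with OneGlo; data normalized against buffer-only and 10uM Salinomycin inhibitor controls.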
FMDV antiviral – blocks foot and mouth disease virus. Potency, µM (doses to about 57.9 µM), for the others: at the top dose activity change, negative = inhibition, usual class: inhibitors. FMDV antiviral cell-based qHTS. actives 1.2% (n = 410,000); calls by dose curve; tested in HEK293T cells; further: read-out not given here; potency means the concentration at half of the fitted maximal effect; nearly all actives have a fitted effect of over 45% in size
Numbers without * were called inactive; ? = inconclusive; . = no result shown; [ ] = remark or other dose. On the % scale 0 is the no-effect control and ±100 the full control effect.

SMILES | HCV inh | Marburg entry inh | Lassa entry inh | HCMV inh | FMDV antiviral
CCNC(=O)C1CN(S(=O)(=O)c2ccccc2)CCN1S(=O)(=O)c1ccccc1 (stereo unspecified) | -10% | 6% | 0% | -27 | 34%
CC1=C(C(=O)N(C)C)CC(CC(=O)NC2CCCCC2)C(=O)N1CCC1=CCCCC1 (stereo unspecified) | . | . | . | 60 | 62%
CCOCCCNC(=O)CN1C(=O)COc2ccc(S(=O)(=O)N3CCOCC3)cc21 | 14% | 9%[46.1 µM] | 6%[46.1 µM] | ? | -3%
CS(=O)(=O)c1nc(-c2ccc(F)cc2)cc(C(F)(F)F)n1 | 6.3µM* | ? | ? | -99* | 28µM*
CC1C/C(=N/N2C(=O)CSC2=S)CC(C)(C)C1 (stereo unspecified) | 2% | -4%[46.1 µM] | -25% | -70* | -18%
Oc1ccc(/C=N/Nc2nc(-c3ccc(Cl)cc3)cc(C(F)(F)F)n2)cc1 | 13µM* | 11µM* | ? | -77* | 25µM*
COc1ccc(NC(=O)c2ccc(Cl)nc2)cc1S(=O)(=O)N1CCCCC1 | 11µM* | ? | -17% | -3 | ?
COc1ccc(-c2noc(CCC(=O)NC3CCCCC3)n2)cc1 | ? | . | . | 15 | 2%
CCCCNC(=S)NNC(=O)C1=NN(c2cc(C)ccc2C)C(=O)CC1 | 4% | ? | -29%[46.1 µM] | 15 | -15%
CC(C)(C)c1ccc(CS(=O)CC(O)CO)cc1 (stereo unspecified) | 13% | ? | 13% | 6 | -5%
COc1cc(OC)cc(C(=O)N2CCCC(n3cc(C(=O)NCC(C)C)nn3)C2)c1 (stereo unspecified) | . | . | . | . | 11%
COc1ccc(/C=N/OCC(=O)NC(c2ccccc2)c2ccccc2)c(OC)c1 | ? | ? | 2.2µM* | -6 | ?
COC(=O)N1C(C=Cc2ccc3c(c2)OCO3)=Cc2ccccc2C1CC(C)=O (stereo unspecified) | . | -12%[14.2 µM] | ? | . | .
Cc1ccc2c(c1)cc1c(=O)n(Cc3cccc(Cl)c3)nc(C)n12 | . | 5%[46.1 µM] | 23%[46.1 µM] | -8 | -10%
COc1cc(Nc2cc3c(cn2)cc(-c2cnn(C)c2)n3Cc2ccccc2)cc(OC)c1OC | . | . | . | -74* | .
CCCCOc1ccc(N(CC(=O)NC(C)(C)CC)C(=O)CCC(=O)Nc2ccccn2)cc1 | 9% | 8.9µM* | ? | 53 | -7%
COc1ccc(NC(=O)NC23CC4CC(CC(C4)C2)C3)cc1OC | -20% | 14% | 3% | -19 | -10%
Cc1ccc(-c2nc(CS(=O)CC(=O)N3CCN(c4ccc(Cl)cc4)CC3)c(C)o2)cc1 (stereo unspecified) | . | . | ? | -71* | -24%
Cc1c(CCOC(=O)c2ccc(N3CCOCC3)c([N+](=O)[O-])c2)sc[n+]1CC#N | 16µM* | ? | 13µM* | -36 | ?
O=C(c1cccc(S(=O)(=O)N2CCN(c3ccc(F)cc3)CC2)c1)N1CCCC(C(F)(F)F)C1 (stereo unspecified) | ? | 7.9µM* | ? | -61* | ?
COc1ccc(-c2ccc(=O)n(CC(=O)Nc3ccc4c(c3)OCCO4)n2)cc1 | -5% | -12%[46.1 µM] | 20%[46.1 µM] | -12 | -21%
O=C(NCCc1ccccc1)Nc1ccc(Cl)cc1 | -2% | ? | -20% | 15 | 26%
O=C(Nc1ccc(Cl)c(Cl)c1)Nc1ccccc1C(=O)O | -9% | ? | 3.5µM* | -79* | -70%
COc1ccc(-c2noc(CCC(=O)Nc3cc(Cl)c(OC)cc3OC)n2)cc1 | 4µM* | ? | -4% | -38 | -21%
O=c1cc(-c2ccc(O)c(O)c2)oc2ccc3ccccc3c12 | ? | ? | ? | -5 | 6.3µM*
SMILES | HCV inh | Marburg entry inh | Lassa entry inh | HCMV inh | FMDV antiviral
Cc1ccc(O)c(Nc2c3ccccc3nc3ccccc23)c1 | 10µM* | ? | ? | -36 | ?
Cc1cccc(N(Cc2ccccc2)C(=O)c2ccc(F)c(S(=O)(=O)N3CCOCC3)c2)c1 | ? | 11µM* | -27% | -35 | -5%
CNC(=S)N/N=C/c1ccc(-c2cccc(C(=O)O)c2)o1 | 5% | ? | ? | 0 | 14%
CC12CCC(=O)C=C1CCC1C2CCC2(C)C(c3csc(N)n3)CCC12 (stereo unspecified) | 10µM* | ? | 13µM* | -93* | 13µM*
CCOC(=O)c1cc(-c2ccccc2)nc2nc(N3CCCCC3)sc12 | -19% | 15% | -12% | -5 | -3%
CCOc1cc(/C=C\[N+](=O)[O-])ccc1OCC(=O)N1CCOCC1 | ? | -10%[46.1 µM] | -8% | -92* | 8.9µM*
